A selection: hits, their analogues and other compounds. The true share with any hit is near 3.5%.
TEAD-YAP block – TEAD-YAP interaction inhibition, primary screen, TEAD-YAP interaction inhibitor project, luminescence, HEK-TIYL cells | TEAD-Gal4/YAP UAS-luciferase luminescence | inhibition, % at 9.12 µM | 640,000 tested, 1.4% active | AID 1259422, 2018; in the data active means inhibition above about 32%;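 further: 0% = median of test compound wells and 100% = reference inhibitor wells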
FBW7 activator – FBW7 E3 ligase activators, primary screen, biochemical, AlphaScreen, human; F-box/WD repeat-containing protein 7 (Homo sapiens), Q969H0; 650,000 tested, 0.13% active; normalized activity (activation), % at 26.1 µM; AlphaScreen FBW7–phospho-cyclin E peptide binding, activator screen; in the data active means normalized activity above about 1.9%;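 further: purified mutant Fbw7 with reduced substrate affinity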
MITF primary – MITF inhibitors, primary screen, biochemical, AlphaScreen, human; 650,000 tested, 0.91% active; inhibition, % at 2.6 µM; Microphthalmia-associated transcription factor (Homo sapiens), O75030; AlphaScreen MITF homodimerization, bead proximity signal; in the data active means inhibition above about 50%;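 further: 0% = vehicle wells with protein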
Target sequence (O75030 whole entry, looked up): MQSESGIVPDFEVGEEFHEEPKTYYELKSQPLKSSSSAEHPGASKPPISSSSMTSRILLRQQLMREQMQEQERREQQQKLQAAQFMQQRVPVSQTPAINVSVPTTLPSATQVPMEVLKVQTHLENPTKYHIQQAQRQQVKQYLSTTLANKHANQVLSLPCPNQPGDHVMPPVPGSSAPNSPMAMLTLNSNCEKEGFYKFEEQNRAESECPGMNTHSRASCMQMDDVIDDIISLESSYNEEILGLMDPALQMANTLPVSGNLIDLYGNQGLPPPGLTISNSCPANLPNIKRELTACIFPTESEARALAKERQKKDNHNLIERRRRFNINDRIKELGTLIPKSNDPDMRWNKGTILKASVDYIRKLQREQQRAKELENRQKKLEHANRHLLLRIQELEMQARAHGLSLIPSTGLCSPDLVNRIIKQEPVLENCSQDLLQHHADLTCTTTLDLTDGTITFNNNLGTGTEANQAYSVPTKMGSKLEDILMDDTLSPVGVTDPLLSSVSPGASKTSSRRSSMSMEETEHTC
GPR151 ag – activators of human GPR151, primary screen, cell-based, PathHunter beta-arrestin, luminescence; G-protein coupled receptor 151 (Homo sapiens), Q8TDV0; PathHunter beta-arrestin GPR151 cells; activation, % at 11.2 µM; 650,000 tested, 1% active; in the data active means activation above about 4.9%;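 further: 0% = median of compound wells and 100% = cells with positive control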
GPR151 conf act – GPR151 activators, triplicate retest, confirmation, cell-based, PathHunter beta-arrestin, luminescence; GPR151 PathHunter beta-arrestin cells, 90 min; % of EA-reagent control over plate median; activation, % at 11.2 µM; 6,700 tested, under 10 active; AID 1508609, 2020; shares compounds with GPR151 ag;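 active means mean percent activation across replicates above the confirmation screen cutoff of 4.91%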
GPR119 counter – GPR119 activators in beta-arrestin cells, counter-screen for GPR151 activator project, cell-based, PathHunter beta-arrestin, luminescence, triplicate | shares compounds with GPR151 ag | activation, % at 11.2 µM | AID 1508611, 2020 | 6,700 tested, 0.3% active | 90 min; 0 = compound-well median, 100 = enzyme-acceptor control;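 active means mean percent activation in the counterscreen above 29.09%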;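 further: counterscreen on off-target GPR119 to flag nonselective hits from the GPR151 activator screen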
An asterisk follows results filed as active; . = no result given.

SMILES	TEAD-YAP block	FBW7 activator	MITF primary	GPR151 ag	GPR151 conf act	GPR119 counter
O=c1[nH]c(=O)n(-c2ccccc2)c(O)c1/C=C1\C=Nc2ccc(Br)cc21	6	0	9	1	.	.
COc1ccccc1N1C(=O)c2ccc(-c3ccc4c(c3)C(=O)N(c3ccccc3OC)C4=O)cc2C1=O	-3	0	-7	1	.	.
O=C1NN(c2ccccc2)C(=O)/C1=C/c1ccc(OC(=O)c2ccccc2F)cc1	12	0	-8	-1	.	.
O=[N+]([O-])c1ccc2ncnc(N3CCN(Cc4ccccc4)CC3)c2c1	9	1	16	-1	.	.
OCC1CCN(C2CCCN(C3CCN(c4cccc(Cl)c4)CC3)C2)CC1 (stereo not given)	-2	0	6	5.1*	0	-4
O=C(Nc1cccnc1)c1cccs1	40*	0	-2	8.9*	-1	-9
COC(=O)CN(c1ccc2c(c1)OCO2)S(=O)(=O)c1c(C)[nH]c(=O)[nH]c1=O	9	0	-6	5.3*	1	2
Cc1cc2c(c(=O)o1)C(c1cc(Br)cs1)C(C#N)=C(N)O2 (stereo not given)	-1	0	6	0	.	.
CCN(c1ccccc1)c1cc(N2CCOCC2)c2nonc2c1[N+](=O)[O-]	0	0	5	1	.	.
Cc1ncn(-c2ccc(Nc3ncc(Cl)c(-c4cn[nH]c4)n3)cc2)n1	7	0	-4	0	.	.
CCn1c(=O)n(CC(=O)Nc2ccccc2OC)c(=O)c2ccccc21	14	0	9	-1	.	.
CCOC(=O)c1c(NC(=O)Cc2ccc(OC)cc2)sc(C(=O)Nc2cccc(Cl)c2C)c1C	0	0	9	-2	.	.
COc1ccc(-c2nc(NC3CCN(Cc4ccccc4)CC3)c3ncn(C4CCCCC4)c3n2)cc1	-1	0	2	5.8*	-1	-8
COc1ccc(CCN2CCC(NCC3CC3)CC2)cc1	8	0	-5	0	.	.
Cc1ccccc1C(=O)NC(C)c1nnc2n1CCN(Cc1ccc(F)cc1)CC2 (stereo not given)	-1	0	3	6.5*	0	11
CCC1CCCCN1CCN1C(=O)C2C(C(=O)Nc3cccc(C)c3)C3C=CC2(O3)C1C(=O)NC1CCCC(C)C1C (stereo not given)	6	0	1	13*	0	-5
CCOC(=O)COc1ccc(/C=C2\C=C(c3ccc(Br)cc3)OC2=O)cc1OC	6	0	-14	13*	2	14
COCCCN(C(=S)Nc1cccc(Cl)c1)C(C)c1ccncc1 (stereo not given)	-5	0	-5	5.9*	-1	5
CCOc1ccc(CNC(=O)c2cc(=O)[nH]c3ccccc23)cc1	-8	0	4	5.0*	-1	-7
O=S(=O)(CCOc1ccccc1)N1CCN(c2ncccn2)CC1	2	0	1	6.2*	0	-4
CC(C)Nc1ncnc2c1c(-c1ccccc1)cn2-c1ccc(Br)cc1	1	0	1	5.4*	-1	0
COc1ccc(-c2cnc(N3CCOCC3)nc2)cc1	-4	0	-1	-7	.	.
CCOC(=O)C1=CN(C)C=C(C(=O)OCC)C1c1ccc(OCC)c(OC)c1	-8	0	-13	0	.	.
COc1ccc(/C=N/NC(=O)c2cn(C)c3ccccc23)cc1	23	0	-5	0	.	.
CCOC(=O)c1sc(NC(=O)CSc2ncnc3sc(C)c(C)c23)c(C(=O)OCC)c1C	9	0	10	6.4*	1	8
SMILES	TEAD-YAP block	FBW7 activator	MITF primary	GPR151 ag	GPR151 conf act	GPR119 counter
Cc1sc2c(c1C)C(=O)NC(c1cn(Cc3ccccc3)c3ccccc13)N2 (stereo not given)	-2	0	-8	6.1*	1	-1
CC(NC(=O)CSc1nc2ccc(N)cc2s1)c1ccccc1 (stereo not given)	3	0	-4	6.3*	0	-2
CC12COC3(C(=O)Nc4ccccc4)CC1CCC32C (stereo not given)	0	0	8	-1	.	.
CCCC1(C)C(C#N)(C(=O)OC)C1(C#N)C(=O)OC (stereo not given)	-1	0	16	-1	.	.
O=C1OC(/C=C/c2ccccc2)=NC/1=C/c1ccc(Br)cc1	-1	0	-3	-1	.	.
CCc1nnc(NC(=O)c2oc3ccccc3c2CSc2ncn[nH]2)s1	-11	0	-13	-2	.	.
O=C(NCc1ccccc1)NC1(C(=O)N2CCN(c3ncccn3)CC2)CCCCC1	-8	0	4	0	.	.
Nc1ccc2nc(SCC(=O)c3ccc(Cl)cc3)sc2c1	-4	0	14	6.6*	0	-2
Cc1ccc2c(c1)-c1c(cnn1CC(=O)Nc1ccc(C)c(F)c1)CO2	-6	0	-10	0	.	.
O=c1[nH]c(=O)n(-c2ccccc2Cl)c(O)c1C=NCCCn1ccnc1	6	0	19	4.9*	0	-3
C#CCN1CCc2cc(OC)c(OC)cc2C1C (stereo not given)	-10	0	-10	6.4*	2	4
O=C(Nc1ccc(C(=O)N2CCCC2)cc1)c1ccc(Br)o1	-23	0	-5	-9	.	.
O=[N+]([O-])c1cccc(/C=C/c2ccc3cccc(O)c3n2)c1	-37	0	8	-2	.	.
c1ccc(-c2ccc(OCCCN3CCNCC3)cc2)cc1	-53	0	-16	0	.	.
CCCNc1nc2ccccn2c(=O)c1/C=C1\SC(=S)N(CC(C)C)C1=O	-1	0	16	-1	.	.
COc1ccc(-c2cc(C(F)(F)F)n3ncc(C(=O)Nc4ccc(Cl)cc4Cl)c3n2)cc1OC	-3	0	15	5.4*	-1	-17
O=C1OC(/C=C/c2cccc(Cl)c2Cl)=NC/1=C\c1ccccc1C(F)(F)F	2	0	-1	5.8*	-1	-3
Cc1ccc(S(=O)(=O)Nc2ccc3c(c2)OCCOCCOCCOCCOCCO3)cc1	-9	0	-1	5.2*	-1	-8
CC1CCCN(c2nc3c(c(=O)[nH]2)CCN(CC2CCC=CO2)C3)C1 (stereo not given)	-4	1	-2	9.5*	1	7
COc1ccc(-c2nc(NCCOc3ccccc3)c3ncn(Cc4ccc(C(F)(F)F)cc4)c3n2)cc1	8	0	12	4.9*	-1	-7
